Source: PubChem BioAssay AID602281 (The Scripps Research Institute Molecular Screening Center, 2012)
Hit rate of the full screen: of about 360,000 compounds, about 2,900 (0.81%) were called active. For the sample, actives were picked, then their nearest neighbours and some compounds at random. Values without a mark were called inactive.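 The calls were made as follows: active = inhibition above the mean inhibition across every tested compound plus 3 SD (cut at about 22% in these data); inactive = the rest.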

Target: Perilipin-5 (Homo sapiens) + 1-acylglycerol-3-phosphate O-acyltransferase ABHD5 (Homo sapiens) (UniProt Q00G26+Q8WTS1)
Sequence (Q00G26 whole entry, looked up): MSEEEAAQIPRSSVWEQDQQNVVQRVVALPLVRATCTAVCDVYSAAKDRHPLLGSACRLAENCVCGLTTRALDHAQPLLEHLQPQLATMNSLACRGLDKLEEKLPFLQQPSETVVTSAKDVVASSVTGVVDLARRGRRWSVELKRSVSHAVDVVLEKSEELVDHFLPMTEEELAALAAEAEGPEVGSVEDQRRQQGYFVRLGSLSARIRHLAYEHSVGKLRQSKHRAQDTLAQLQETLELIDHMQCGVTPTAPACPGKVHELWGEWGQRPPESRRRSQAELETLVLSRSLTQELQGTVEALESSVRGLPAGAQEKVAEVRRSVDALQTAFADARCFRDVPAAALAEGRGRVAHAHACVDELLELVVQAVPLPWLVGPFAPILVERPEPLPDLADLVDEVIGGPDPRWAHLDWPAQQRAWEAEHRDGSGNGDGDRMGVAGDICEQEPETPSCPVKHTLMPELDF
Sequence (Q8WTS1 whole entry, looked up): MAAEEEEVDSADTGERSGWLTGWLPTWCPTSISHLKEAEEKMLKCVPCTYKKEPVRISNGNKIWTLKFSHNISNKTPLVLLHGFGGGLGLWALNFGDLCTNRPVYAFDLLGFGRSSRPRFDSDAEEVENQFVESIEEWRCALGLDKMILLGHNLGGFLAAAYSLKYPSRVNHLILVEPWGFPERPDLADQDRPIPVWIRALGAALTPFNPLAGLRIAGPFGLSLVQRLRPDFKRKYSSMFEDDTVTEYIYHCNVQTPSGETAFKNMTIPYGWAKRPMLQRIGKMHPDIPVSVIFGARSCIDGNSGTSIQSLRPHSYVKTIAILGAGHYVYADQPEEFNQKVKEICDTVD
Test: blockers of ABHD5 binding to perilipin-5 – cell lysate, split luciferase complementation, luminescence, primary screen (AID 602281);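 also: 0% = DMSO only wells and the 100% control is not disclosed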
Conditions: Split G. princeps luciferase complementation, 4 h, at 4 µM, hits give high values

SMILES | inhibition
CC[C@@H](C)[C@@H]1CN([C@@H](C)CN2CCC[C@H]2CN2C(N)=NC[C@H]2C(C)C)C(=N)N1CCc1ccc(Cl)c(Cl)c1 | 11.4%
Cc1ccc(C(=O)NCC(=O)OCC(=O)Nc2cccc(S(=O)(=O)N3CCCC3)c2)cc1C | -2.63%
COC(=O)Nc1ccc(S(=O)(=O)N(C)CC(F)(F)C(F)F)cc1 | 4.74%
Cc1ccc(SC(C)C(=O)NCc2ccc(F)cc2)cc1 (centres undefined) | -1.06%
C=C(C)C(=O)O[C@H]1C/C(C)=C\C(=O)/C=C(\C)[C@H](O)[C@@H]2OC(=O)C(=C)[C@@H]21 | 27% (active)
Cc1ccccc1/C=C\c1nc(O)c([N+](=O)[O-])c(=O)[nH]1 | 15.6%
Cc1cc(C)cc(C(=O)NC(CC(N)=O)c2ccc(N3CCC(N4CCCCC4)CC3)c([N+](=O)[O-])c2)c1 (centres undefined) | -0.26%
Cc1cc2nc(-c3ccco3)c(Cc3cccc(F)c3)n2c(C)c1Br | 23.1% (active)
Fc1ccc(N2N=C(c3cccs3)CC2c2ccco2)c(F)c1 (centres undefined) | -11.2%
COc1ccc(C(=O)/C=C/c2cccnc2)c(OC)c1 | 22.4% (active)
O=C(/C=C/c1ccccc1)c1ccccc1O | 22.9% (active)
O=C(COC(=O)c1ccc(F)c(S(=O)(=O)N2CCOCC2)c1)NCc1ccc2c(c1)OCO2 | 2.94%
O=C(NCc1cccc(Cl)c1)C1=CC=CN2CCS(=O)(=O)N=C12 | -4.23%
COc1ccc(Cl)cc1NC(=O)CCS(=O)(=O)c1ccc(Br)cc1 | -6.29%
CC(=O)NC1=NN(C(C)=O)C(C)(CCS(=O)(=O)c2ccc(Cl)c(Cl)c2)S1 (centres undefined) | 2.36%
CCN(C(=O)CSc1nnnn1-c1ccccc1OC)C1CCS(=O)(=O)C1 (centres undefined) | 0.5%
Cc1cc2c(c(=O)n1Cc1ccco1)C(c1ccccc1)C(C#N)=C(N)O2 (centres undefined) | 36.4% (active)
COc1ccc(NC(=O)C(c2ccncc2)n2c(=O)c(-c3cc4ccccc4[nH]3)nc3ccccc32)cc1 (centres undefined) | -4.13%
O=C(/C=C/Sc1ncn[nH]1)c1ccc(Cl)cc1 | 57.9% (active)
COC(=O)[C@@]1(Cc2ccc(F)cc2)[C@H]2c3cc(C(=O)N4CCCC4)n(C[C@H](O)CO)c3C[C@H]2CN1C(=O)c1ccccc1 | 6.42%
OCc1ccc(-c2ccccc2)c(-c2ccccc2)c1 | -5.6%
C[C@H](CO)N1C[C@H](C)[C@@H](CN(C)Cc2ccc(-c3ccccc3)cc2)Oc2ccc(NC(=O)Cn3cnnn3)cc2C1=O | 1.64%
CC1CC(C)CN(S(=O)(=O)c2cccc3nonc23)C1 (centres undefined) | -3.19%
CCSc1nc(O)c(C(c2cccc(OC)c2)c2c(O)nc(SCC)[nH]c2=O)c(=O)[nH]1 | -4.24%
